Data published in paper PMC4336329 (PLoS ONE, 2015).
The campaign covered roughly 310,000 compounds. About 14,000 (4.5%) showed an effect of 50% or more. Effects have a minus sign here. The full list was thinned out, with strong results kept by preference.

Target: human ether-à-go-go-related gene (hERG) potassium channel (human, UniProt Q12809)
Assay: primary screen, population patch clamp on CHO cells stably expressing hERG; higher = less effect of the substance
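Also: peak tail current of the secondary pulse compared with the same well before compound.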

Chain of human ether-à-go-go-related gene (hERG) potassium channel (Q12809 whole entry, looked up): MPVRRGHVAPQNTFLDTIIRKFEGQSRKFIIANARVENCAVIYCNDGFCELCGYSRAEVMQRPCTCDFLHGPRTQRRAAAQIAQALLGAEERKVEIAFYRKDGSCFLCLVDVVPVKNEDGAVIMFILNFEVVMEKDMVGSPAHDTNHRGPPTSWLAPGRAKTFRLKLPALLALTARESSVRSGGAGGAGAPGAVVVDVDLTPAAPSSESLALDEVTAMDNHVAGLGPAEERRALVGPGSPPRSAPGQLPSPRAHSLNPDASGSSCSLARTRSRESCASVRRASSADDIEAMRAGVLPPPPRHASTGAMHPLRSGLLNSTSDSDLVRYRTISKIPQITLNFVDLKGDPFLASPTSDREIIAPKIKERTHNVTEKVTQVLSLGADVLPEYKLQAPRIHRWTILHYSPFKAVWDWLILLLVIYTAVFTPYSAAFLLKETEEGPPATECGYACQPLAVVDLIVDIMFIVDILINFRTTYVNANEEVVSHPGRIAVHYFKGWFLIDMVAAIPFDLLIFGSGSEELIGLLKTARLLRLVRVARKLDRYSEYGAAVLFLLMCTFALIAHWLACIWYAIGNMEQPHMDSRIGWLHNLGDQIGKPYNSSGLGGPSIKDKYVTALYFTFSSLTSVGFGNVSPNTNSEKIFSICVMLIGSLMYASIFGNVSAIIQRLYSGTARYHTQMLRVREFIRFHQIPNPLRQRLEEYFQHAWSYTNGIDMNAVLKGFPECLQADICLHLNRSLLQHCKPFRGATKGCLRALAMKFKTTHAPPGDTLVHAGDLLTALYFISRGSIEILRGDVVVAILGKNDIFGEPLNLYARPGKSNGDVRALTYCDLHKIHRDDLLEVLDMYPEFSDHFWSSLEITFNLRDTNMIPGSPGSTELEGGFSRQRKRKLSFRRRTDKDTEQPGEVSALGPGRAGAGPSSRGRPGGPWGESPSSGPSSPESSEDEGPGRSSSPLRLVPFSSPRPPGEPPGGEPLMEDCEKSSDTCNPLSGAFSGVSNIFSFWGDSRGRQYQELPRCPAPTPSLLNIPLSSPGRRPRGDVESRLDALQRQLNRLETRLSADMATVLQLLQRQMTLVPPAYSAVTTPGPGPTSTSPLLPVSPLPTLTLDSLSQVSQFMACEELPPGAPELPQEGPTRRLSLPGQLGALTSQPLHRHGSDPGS

| SMILES | hERG current change (%, negative = inhibition) at 10uM |
| --- | --- |
| Cc1ccc(-c2nc(Nc3cccc(O)c3)c3ccccc3n2)cc1 | 11.9% |
| CN(c1ccccc1)S(=O)(=O)c1ccc(C(=O)NCC(c2ccco2)N2CCCCC2)cc1 (stereo not drawn) | -12.1% |
| CC1(C)CC2CC(C)(CN2S(=O)(=O)c2cccc(C(=O)OCC(N)=O)c2)C1 (stereo not drawn) | -7.62% |
| CCC(C)(C)n1nnnc1C(c1ccccc1)N1CCN(Cc2ccccc2)CC1 (stereo not drawn) | -32% |
| CC1(C)CC(=O)C=C(c2ccc3[nH]ccc3c2)C1 | 1.61% |
| c1ccc(-c2cnc(-c3ccccc3)nc2)cc1 | 13.4% |
| O=C(Nc1ccccc1)Nc1ccccc1-n1ccnc1 | -18.2% |
| C[C@]12C=CC(=O)C=C1CC[C@H]1[C@@H]3C[C@@H](O)[C@](O)(C(=O)CO)[C@@]3(C)C[C@H](O)[C@@]12F | 6.23% |
| COc1ccc(CNS(=O)(=O)CCNC(=O)c2ccccc2)cc1 | -4.36% |
| CCOC(=O)C1CCN(C(=O)Cn2cnc3sc(C)c(S(=O)(=O)N4CCC(C)CC4)c3c2=O)CC1 | -67.9% |
| COc1ccc2c(c1)c(=O)c(C(=O)c1ccccc1)cn2Cc1ccc(C)cc1 | -75% |
| Cc1cccc(NC(=O)N2CCC(C(=O)c3ccc(F)cc3)CC2)c1 | -40.6% |
| Cc1cc(-c2ccco2)n(CC(=O)NCc2ccco2)n1 | 8.48% |
| CN1CCNC(=O)C1CC(=O)NCCC1=CCCCC1 (stereo not drawn) | 18.2% |
| O=C(NCc1ccc2c(c1)OCO2)C1CC(=O)N(CCc2ccc(Cl)cc2)C1 (stereo not drawn) | -54.1% |
| CCc1ccc2[nH]c(=O)c(CN(Cc3ccco3)C(=S)NCC3CCCO3)cc2c1 (stereo not drawn) | -19% |
| CCCn1c(N)c(Sc2ccc(Cl)cc2)c(=O)n(CCC)c1=O | -43.3% |
| Cc1cc(Cl)c2oc(C(=O)N3CCN(c4cccc(C)n4)CC3)c(C)c2c1 | 16.3% |
| Nc1cc2ccccc2oc1=O | 8.37% |
| CCOC(=O)C1CCN(CCC(=O)Nc2ccc(F)cc2)CC1 | -31% |
| CN1CCN(C(=O)CSc2nc(-c3cccs3)ccc2C#N)CC1 | -4.44% |
| O=C(c1ccccc1)n1ccc2ccccc21 | -28% |
| COc1cccc2c1Oc1ncccc1N(C(=O)CCC(=O)NCc1ccc(F)cc1)C2 | -32.6% |

| SMILES | hERG current change (%, negative = inhibition) at 10uM |
| --- | --- |
| CN(CC(=O)N1CCc2ccccc21)S(=O)(=O)c1ccc(Cl)cc1 | -51.2% |
| CCn1c(=O)c(C(=O)CN(C)Cc2ccc(F)cc2)c(N)n(Cc2ccccc2)c1=O | -71% |
| CCOc1ccc(C2/C(=C(\O)c3ccc4c(c3)OCCO4)C(=O)C(=O)N2CCCN2CCOCC2)cc1OC (stereo not drawn) | 3.69% |
| CCOc1cc(/C=N/NC(=O)c2nn(C)cc2Br)ccc1OCc1ccccc1Cl | -14.7% |
| COc1cccc(N=Nc2c(C)[nH]n(-c3ccccc3)c2=O)c1 | 10.1% |
| CSc1ccc(CN2CCC(N3CC(C)OC(C)C3)CC2)cc1.O=C(O)C(=O)O (stereo not drawn) | -20.5% |
| Cc1cccc(-c2nc(Nc3cccc(O)c3)c3ccccc3n2)c1 | 21.8% |
| Nc1cc(C(=O)N/N=C/c2cccc([N+](=O)[O-])c2)n[nH]c1=O | 7.18% |
| COc1cc(OC)c(OC)cc1CN1CCN(Cc2cccc(F)c2)CC1.O=C(O)C(=O)O | 10.2% |
| CCOC(=O)c1ccc(N2CN(CCc3ccccc3)CNC2=S)cc1 | 6.21% |
| CCSc1nnc(NC(=O)CSc2nc3c(c(=O)n2CC)SC(C)C3)s1 (stereo not drawn) | 6.95% |
| COc1ccccc1/C=C/CN1CCC(CO)(Cc2ccccc2)CC1 | -37.9% |
| COc1ccc(C2=NS(=O)(=O)N(C)C(C(=O)NC3CCCC3)=C2)cc1 | 2.43% |
| CCN1CCN(c2cc(C)c3cc(NC(=O)Cc4ccc(OC)c(OC)c4)ccc3n2)CC1 | -10.5% |
| CCCN=Cc1c(CCC)[nH]n(-c2nc3ccccc3s2)c1=O | -66.9% |
| CCOc1ccc(S(=O)(=O)N2CCCC(C(=O)N3CCN(c4ccccc4)CC3)C2)cc1 (stereo not drawn) | -56.3% |
| CC(=O)Nc1ccc(NC(=O)C(C)Oc2ccccc2C(=O)NCc2ccccc2)cc1 (stereo not drawn) | -46.9% |
| O=c1[nH]c2c(c(=O)[nH]1)CCC2 | 17.7% |
| C=CCN1C(=O)c2ccc(C(=O)N(C)CC(=O)Nc3c(C)cccc3C)cc2C1=O | 15.4% |
| COc1cc(O)c(NC(C)=O)c2nonc12 | 11.2% |
| C=CCC(O)(CC=C)CNC(=O)c1ccc(OC)c(OC2CCN(C(C)=O)CC2)c1 | 14.9% |
| COCCCN(C(=S)Nc1cc(Cl)cc(Cl)c1)C(C)c1ccncc1 (stereo not drawn) | -70.6% |
